Inconclusive results are not listed. The source made the active and inactive calls. Unless noted, calls follow the shape of the dose curve; as a rule, active = well fitted curve in either direction with a large enough effect (not every such curve was filed as active); inconclusive = small, poorly fitted or top-dose-only effect, or another doubt; inactive = flat fitted curve, though single readings scatter.
What was measured:
[1] = biological target: Lysosomal acid glucosylceramidase (Homo sapiens) (UniProt P04062); experiment: Glucocerebrosidase-p2 (AID 348; in the data active = potency below about 10 µM; also: potency is read from the fitted curve at half-maximal effect); conditions: purified GBA, blue fluorogenic substrate, 40 min
Method in brief: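 Compounds titrated from 0.6 nM upwards against 0.2 nM enzyme in pH 5.9 citric acid/KH2PO4, taurocholate, tween-20; blue fluorogenic substrate 80 uM, 40 min room temperature, stopped and read Ex 365/Em 440 for AC50.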

[2] = AP1 Signaling Pathway (AID 357); conditions: ME-180 AP-1-bla reporter, EGF-induced, beta-lactamase ratio, 5 h; at 7.69 µM (top of the series) unless noted;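 also: ME-180 reporter cells stimulated with EGF at its EC50 level; % is scaled to controls: 0 for no effect and ±100 for the full control effect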
Method in brief: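 In this screen, ME-180 cells in Opti-MEM with 0.5% dialyzed FBS received EC50 EGF and compound titrations for 5 h. AP-1 reporter beta-lactamase was detected via CCF4 ratio, giving AC50 for positive and negative modulators.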

[3] = biological target: Cytochrome P450 1A2 (Homo sapiens) (UniProt P05177); experiment: p450-cyp1a2 (AID 410; calls by dose curve; also: potency is read from the fitted curve at half-maximal effect;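 as to activity change, negative = inhibition: -100% = full effect of reference inhibitor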); conditions: recombinant CYP1A2, luciferin-ME demethylation, luminescence; series mostly up to 57 µM
Method in brief: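 Luminescent readout of luciferin formed from Luciferin-ME by human CYP1A2; data normalized against complete inhibition by 57 uM furafylline. Enzyme 20nM, substrate 100uM at Km, 100mM KPO4 buffer, 60 min reaction at room temperature.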

[4] = NFAT Signaling Pathway (AID 444); conditions: Jurkat NFAT-bla M1, carbachol, beta-lactamase ratio, 5 h; at 7.69 µM (top of the series) unless noted;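 also: carbachol stimulus at about its EC50 of 1 µM final; % is scaled to controls: 0 for no effect and ±100 for the full control effect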
Method in brief: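 Jurkat cells carrying an NFAT-driven β-lactamase reporter and co-transfected muscarinic M1 receptor were treated with compound plus carbachol (1 uM final, an EC50 level) for 5 h at 37 °C. CCF4 loading followed for 1 h at RT; 460/530 nm ratio gave %activity.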

[5] = Stat Signaling Pathway (AID 446); conditions: ME-180 SIE beta-lactamase reporter, IL-6 stimulated, 5 h; at 7.69 µM (top of the series) unless noted;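 also: ME-180 cervical cancer cells given 40 pM IL-6 alongside compound; SIE-controlled beta-lactamase reporter measured as 460/530 nm FRET emission ratio; % is scaled to controls: 0 for no effect and ±100 for the full control effect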
Method in brief: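 Screening format detects activators and inhibitors alike: ME-180 SIE-bla cells stimulated at 40 pM IL-6 for 5 hrs with compound, then dual-emission beta-lactamase read at 405 nm excitation.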

[6] = biological target: Glucocorticoid receptor (Homo sapiens) (UniProt P04150); experiment: GR-EFC Redistribution (AID 451; calls by dose curve; also: potency is read from the fitted curve at half-maximal effect); conditions: CHO-K1 GR-EFC translocation, beta-gal luminescence, 2 h
Method in brief: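 CHO-K1 cells stably expressing nuclear-localized β-gal enzyme acceptor and GR fused C-terminally to the enzyme donor fragment; ligand-driven nuclear translocation restores β-gal by complementation. Compounds titrated up to 46 uM final, 2 h at 37 °C; luminescence read.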

[7] = biological target: Mitogen-activated protein kinase 10 (Mus musculus) (UniProt Q61831); experiment: JNK3 AlphaScreen Assay (AID 530); conditions: JNK3 lysate, c-Jun phosphorylation; series mostly up to 57.1 µM;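 also: kinase came from lysate of stimulated human HepG2 cells; signal reports phosphorylation of biotinylated GST-cJun 1-79 at Ser73 with 10 µM ATP; % is scaled to controls: 0 for no effect and ±100 for the full control effect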
Method in brief: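 Inhibitors reduce antibody binding to phosphorylated biotin-cJun, lowering AlphaScreen luminescence. Lysates from HepG2 cells pre-activated by IL-1beta plus TNF-alpha supplied JNK3; compounds were titrated.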

[8] = biological target: 3',5'-cyclic-AMP phosphodiesterase 4B (Homo sapiens) (UniProt Q07343); experiment: qHTS Assay for Inhibitors of PDE-IV (AID 607; active = well fitted activation curve with a large enough effect in the main read-out, with a control signal flat, not every such curve was filed as active; also: % of control where 0% means no effect); conditions: HEK293 ACTOne CNG channel cells, membrane potential fluorescence; series mostly up to 22.9 µM
Method in brief: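 The readout is membrane depolarisation from a cAMP-sensing CNG channel, detected with a potential dye at ex 535/em 590. Cells were HEK293-derived (endogenous PDE-IV) at 1000 cells/well, titrated up to 22.9 uM final.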

[9] = biological target: Cytochrome P450 3A4 (Homo sapiens) (UniProt P08684); experiment: qHTS Assay for Activators of Cytochrome P450 3A4 (AID 885; active = well fitted curve in the direction sought with a large enough effect; an effect the other way counts as inactive or inconclusive; also: nearly all actives have a fitted effect of over 65% in size; also: potency is read from the fitted curve at half-maximal effect); conditions: recombinant CYP3A4, Luciferin-PPXE luminescence, 60 min; series mostly up to 57.1 µM
Method in brief: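 Steps: enzyme/substrate mix dispensed; compound added, 10 min RT; NADPH regeneration solution added, 60 min RT; luciferin detection buffer stops reaction; 20 min later luminescence measured.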

[10] = qHTS Assay for Lipid Storage Modulators (AID 1519; calls by dose curve); conditions: Drosophila S3 cells, BODIPY lipid droplet/cell ratio, laser cytometry, cells loaded with oleic acid; for activity change, negative = inhibition: at 57.5 µM (top of the series)
Method in brief: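 Cells seeded at 5,000 per well were treated with compounds over a concentration series and loaded with oleic acid (400 uM, as added). Lipid droplet fluorescence (488 nm excitation, 500-530 nm channel) was read by laser-scanning cytometry and normalized to 20 uM Triacsin C.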

[11] = Primary qHTS for small molecule stabilizers of the endoplasmic reticulum resident proteome: Secreted ER Calcium Modulated Protein (SERCaMP) assay (AID 1508630; active = well fitted curve in the direction sought with a large enough effect; an effect the other way counts as inactive or inconclusive; also: % is scaled to controls: 0 for no effect and ±100 for the full control effect); conditions: SH-SY5Y GLuc-SERCaMP (Gaussia luciferase released on ER calcium loss) secretion, thapsigargin, luminescence; series mostly up to 38.4 µM
Method in brief: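 GLuc-SERCaMP-expressing SH-SY5Y cells, pretreated 16 h with compound, are challenged with thapsigargin to empty ER calcium stores; after 4 h, coelenterazine is added directly to the medium and luminescence is imaged.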

[12] = biological target: Cytochrome P450 3A4 (Homo sapiens) (UniProt P08684); experiment: qHTS Assay for Inhibitors and Substrates of Cytochrome P450 3A4 (AID 884; active = well fitted curve in the direction sought with a large enough effect; an effect the other way counts as inactive or inconclusive; also: nearly all actives have a fitted effect of over 50% in size; also: potency is read from the fitted curve at half-maximal effect); conditions: recombinant CYP3A4, Luciferin-PPXE luminescence; series mostly up to 57.1 µM
Method in brief: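 20 nM human CYP3A4 with 25 uM Luciferin-PPXE (at KM) in 200 mM KPO4, preincubated 10 min with compound; NADPH regeneration started a 60 min RT reaction. Luciferin detected by luminescence, normalized to 57 uM ketoconazole as full inhibition.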

[13] = biological target: Cytochrome P450 2C9 (Homo sapiens) (UniProt P11712); experiment: qHTS Assay for Inhibitors and Substrates of Cytochrome P450 2C9 (AID 883; active = well fitted curve in the direction sought with a large enough effect; an effect the other way counts as inactive or inconclusive; also: potency is read from the fitted curve at half-maximal effect; nearly all actives have a fitted effect of over 60% in size); conditions: recombinant CYP2C9, luciferin-H luminescence, 60 min; series mostly up to 57.1 µM
Method in brief: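 CYP2C9 deoxyluciferin hydroxylation, 37C, 60 min with NADPH regeneration; 10nM enzyme, 100uM Luciferin-H (KM). Glo detection reagent stopped reaction; luminescence normalized to sulphaphenazole (57uM) full inhibition.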

[14] = biological target: Cytochrome P450 2D6 (Homo sapiens) (UniProt P10635); experiment: qHTS Assay for Inhibitors and Substrates of Cytochrome P450 2D6 (AID 891; active = well fitted curve in the direction sought with a large enough effect; an effect the other way counts as inactive or inconclusive; also: potency is read from the fitted curve at half-maximal effect; nearly all actives have a fitted effect of over 60% in size); conditions: recombinant CYP2D6, luciferin-ME EGE luminescence; series mostly up to 57.1 µM
Method in brief: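 Human CYP2D6 (5 nM) with 30 uM Luciferin-ME EGE (at Km) in 100 mM KPO4, compound preincubated 10 min, then NADPH regeneration system for 60 min at room temperature. Luciferin read by luminescence; normalized to 1.43 uM quinidine.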

[15] = biological target: Cytochrome P450 2C19 (Homo sapiens) (UniProt P33261); experiment: qHTS Assay for Inhibitors and Substrates of Cytochrome P450 2C19 (AID 899; active = well fitted curve in the direction sought with a large enough effect; an effect the other way counts as inactive or inconclusive; also: potency is read from the fitted curve at half-maximal effect; nearly all actives have a fitted effect of over 60% in size); conditions: recombinant CYP2C19, luciferin-H EGE luminescence; series mostly up to 57.1 µM
Method in brief: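 In 50mM KPO4, the reaction held 5nM enzyme and KM-level (10uM) Luciferin-H EGE; it ran 60 min at 37C after NADPH regeneration and a 10 min compound preincubation. Luminescence values were scaled to 57uM ketoconazole as complete inhibition.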

[16] = qHTS Assay for Identification of Small Molecule Agonists for Hypoxia Response Element Signaling Pathway (AID 914; active = well fitted activation curve with a large enough effect in the signal ratio, with a control signal flat, not every such curve was filed as active; the % refers to the signal ratio; also: % of control where 0% means no effect); conditions: ME-180 (cervical carcinoma) HRE-bla reporter, beta-lactamase ratio, CoCl2, 17 h; activation: stronger effect = higher value
Method in brief: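 Compounds in a titration series were added to ME-180 reporter cells alongside an EC50 level of CoCl2. After 17 hours, beta-lactamase activity was read as the 460nm/530nm emission ratio of CCF4, giving AC50 values.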

[17] = measured here: cell count channel max response
[18] = measured here: lipid channel max response

Sequence of Cytochrome P450 1A2 (Homo sapiens) (P05177 whole entry, looked up): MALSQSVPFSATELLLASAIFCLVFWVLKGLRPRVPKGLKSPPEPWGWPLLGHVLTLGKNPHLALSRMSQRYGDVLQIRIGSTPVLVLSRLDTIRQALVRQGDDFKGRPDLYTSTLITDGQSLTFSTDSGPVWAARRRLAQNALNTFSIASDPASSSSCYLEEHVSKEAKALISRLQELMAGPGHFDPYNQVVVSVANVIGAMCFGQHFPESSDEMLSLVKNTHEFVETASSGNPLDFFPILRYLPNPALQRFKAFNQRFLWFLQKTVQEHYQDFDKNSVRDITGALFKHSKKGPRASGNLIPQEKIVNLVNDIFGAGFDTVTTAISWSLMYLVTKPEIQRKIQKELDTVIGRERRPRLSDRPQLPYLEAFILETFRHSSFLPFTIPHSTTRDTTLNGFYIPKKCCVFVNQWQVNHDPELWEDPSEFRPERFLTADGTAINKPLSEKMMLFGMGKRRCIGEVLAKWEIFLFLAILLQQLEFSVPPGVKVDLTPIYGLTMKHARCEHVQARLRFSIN
Sequence of Glucocorticoid receptor (Homo sapiens) (P04150 whole entry, looked up, the tested form may be a part): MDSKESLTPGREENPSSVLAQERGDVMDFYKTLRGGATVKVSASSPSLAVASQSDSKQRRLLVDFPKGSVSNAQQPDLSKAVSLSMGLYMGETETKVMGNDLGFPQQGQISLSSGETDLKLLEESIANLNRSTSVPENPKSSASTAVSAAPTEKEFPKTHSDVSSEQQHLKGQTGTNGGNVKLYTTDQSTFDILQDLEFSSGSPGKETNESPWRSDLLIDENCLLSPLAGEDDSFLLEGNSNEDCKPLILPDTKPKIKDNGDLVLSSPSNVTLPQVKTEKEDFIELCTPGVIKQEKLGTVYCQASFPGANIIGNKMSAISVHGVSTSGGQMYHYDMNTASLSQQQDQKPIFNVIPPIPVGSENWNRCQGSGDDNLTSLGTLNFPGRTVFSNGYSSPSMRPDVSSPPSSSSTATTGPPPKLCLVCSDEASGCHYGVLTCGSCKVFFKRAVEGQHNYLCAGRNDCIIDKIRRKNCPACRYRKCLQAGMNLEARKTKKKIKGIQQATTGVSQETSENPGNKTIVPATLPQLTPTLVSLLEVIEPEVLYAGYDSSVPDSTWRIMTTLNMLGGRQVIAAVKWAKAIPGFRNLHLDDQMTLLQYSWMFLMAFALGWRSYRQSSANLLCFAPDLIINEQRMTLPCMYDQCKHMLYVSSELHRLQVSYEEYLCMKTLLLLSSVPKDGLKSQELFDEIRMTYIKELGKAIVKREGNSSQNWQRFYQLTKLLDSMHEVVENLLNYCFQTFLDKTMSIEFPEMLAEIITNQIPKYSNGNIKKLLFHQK
Sequence of Lysosomal acid glucosylceramidase (Homo sapiens) (P04062 whole entry, looked up): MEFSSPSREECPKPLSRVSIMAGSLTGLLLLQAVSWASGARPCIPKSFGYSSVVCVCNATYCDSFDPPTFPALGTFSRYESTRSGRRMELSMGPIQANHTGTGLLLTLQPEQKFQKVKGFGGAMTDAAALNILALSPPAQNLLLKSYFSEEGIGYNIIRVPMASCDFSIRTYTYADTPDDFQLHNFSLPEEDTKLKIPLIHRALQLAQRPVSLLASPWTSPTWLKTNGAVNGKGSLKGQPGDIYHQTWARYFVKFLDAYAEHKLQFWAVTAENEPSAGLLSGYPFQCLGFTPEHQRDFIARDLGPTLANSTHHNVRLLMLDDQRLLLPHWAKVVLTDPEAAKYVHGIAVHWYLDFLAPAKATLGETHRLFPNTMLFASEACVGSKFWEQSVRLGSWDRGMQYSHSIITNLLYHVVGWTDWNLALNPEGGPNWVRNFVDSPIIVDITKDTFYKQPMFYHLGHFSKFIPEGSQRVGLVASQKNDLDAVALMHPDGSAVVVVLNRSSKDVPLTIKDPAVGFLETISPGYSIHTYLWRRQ
Sequence of Cytochrome P450 3A4 (Homo sapiens) (P08684 whole entry, looked up): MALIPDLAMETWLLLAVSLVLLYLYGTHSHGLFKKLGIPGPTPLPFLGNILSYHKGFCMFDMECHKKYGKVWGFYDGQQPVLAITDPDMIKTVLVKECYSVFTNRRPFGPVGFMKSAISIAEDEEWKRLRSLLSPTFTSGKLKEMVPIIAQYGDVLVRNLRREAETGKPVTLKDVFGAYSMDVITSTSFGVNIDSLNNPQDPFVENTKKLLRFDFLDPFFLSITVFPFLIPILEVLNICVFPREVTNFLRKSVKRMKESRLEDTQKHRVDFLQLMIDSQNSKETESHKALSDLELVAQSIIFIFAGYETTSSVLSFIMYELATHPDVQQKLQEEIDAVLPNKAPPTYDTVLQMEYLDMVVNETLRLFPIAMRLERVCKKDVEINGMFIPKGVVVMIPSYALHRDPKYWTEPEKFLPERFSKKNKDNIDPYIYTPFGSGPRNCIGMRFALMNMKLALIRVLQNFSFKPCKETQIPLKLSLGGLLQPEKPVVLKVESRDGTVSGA
Sequence of 3',5'-cyclic-AMP phosphodiesterase 4B (Homo sapiens) (Q07343 whole entry, looked up): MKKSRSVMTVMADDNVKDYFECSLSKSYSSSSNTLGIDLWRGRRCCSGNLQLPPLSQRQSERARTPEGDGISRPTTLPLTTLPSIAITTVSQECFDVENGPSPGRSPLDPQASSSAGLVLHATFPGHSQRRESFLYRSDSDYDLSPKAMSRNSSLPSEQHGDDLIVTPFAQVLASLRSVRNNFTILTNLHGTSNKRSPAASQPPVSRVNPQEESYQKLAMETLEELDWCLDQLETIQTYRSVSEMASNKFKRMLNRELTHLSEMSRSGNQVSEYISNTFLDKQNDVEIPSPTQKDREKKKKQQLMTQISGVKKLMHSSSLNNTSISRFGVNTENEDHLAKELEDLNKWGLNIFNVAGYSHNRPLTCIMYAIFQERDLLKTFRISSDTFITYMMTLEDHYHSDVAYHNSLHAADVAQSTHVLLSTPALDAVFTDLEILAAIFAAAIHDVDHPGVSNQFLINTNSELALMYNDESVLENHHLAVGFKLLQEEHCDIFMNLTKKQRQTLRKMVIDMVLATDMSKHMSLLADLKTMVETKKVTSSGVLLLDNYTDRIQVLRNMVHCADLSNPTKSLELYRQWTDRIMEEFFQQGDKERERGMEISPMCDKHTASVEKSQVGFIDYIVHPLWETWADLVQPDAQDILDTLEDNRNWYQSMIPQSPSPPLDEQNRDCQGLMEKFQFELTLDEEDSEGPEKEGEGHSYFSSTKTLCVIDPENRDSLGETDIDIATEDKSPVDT
Sequence of Cytochrome P450 2D6 (Homo sapiens) (P10635 whole entry, looked up): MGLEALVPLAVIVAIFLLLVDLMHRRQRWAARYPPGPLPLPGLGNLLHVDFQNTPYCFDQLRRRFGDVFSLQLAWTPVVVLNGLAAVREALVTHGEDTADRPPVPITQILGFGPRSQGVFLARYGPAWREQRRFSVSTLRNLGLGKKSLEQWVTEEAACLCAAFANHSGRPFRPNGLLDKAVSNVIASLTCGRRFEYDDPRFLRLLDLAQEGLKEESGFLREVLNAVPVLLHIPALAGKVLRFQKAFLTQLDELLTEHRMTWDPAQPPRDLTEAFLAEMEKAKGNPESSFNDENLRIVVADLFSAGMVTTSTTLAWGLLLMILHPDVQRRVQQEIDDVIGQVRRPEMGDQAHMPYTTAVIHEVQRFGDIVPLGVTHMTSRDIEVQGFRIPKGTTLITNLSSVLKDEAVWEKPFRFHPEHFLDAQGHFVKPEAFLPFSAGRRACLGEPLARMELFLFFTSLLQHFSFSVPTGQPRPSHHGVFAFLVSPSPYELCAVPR
Sequence of Cytochrome P450 2C9 (Homo sapiens) (P11712 whole entry, looked up): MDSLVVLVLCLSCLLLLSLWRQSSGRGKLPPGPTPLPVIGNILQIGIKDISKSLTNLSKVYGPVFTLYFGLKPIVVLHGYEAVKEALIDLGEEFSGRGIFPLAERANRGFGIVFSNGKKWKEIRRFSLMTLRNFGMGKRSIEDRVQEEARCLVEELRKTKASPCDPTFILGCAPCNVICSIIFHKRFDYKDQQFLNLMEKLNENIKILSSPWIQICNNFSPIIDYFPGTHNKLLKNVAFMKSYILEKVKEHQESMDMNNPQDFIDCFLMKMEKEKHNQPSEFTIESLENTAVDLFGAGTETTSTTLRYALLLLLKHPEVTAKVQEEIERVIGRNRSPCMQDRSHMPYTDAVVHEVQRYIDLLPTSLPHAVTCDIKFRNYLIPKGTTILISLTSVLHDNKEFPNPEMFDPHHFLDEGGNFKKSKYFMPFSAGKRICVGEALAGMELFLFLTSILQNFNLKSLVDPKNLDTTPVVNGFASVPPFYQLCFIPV
Sequence of Cytochrome P450 2C19 (Homo sapiens) (P33261 whole entry, looked up): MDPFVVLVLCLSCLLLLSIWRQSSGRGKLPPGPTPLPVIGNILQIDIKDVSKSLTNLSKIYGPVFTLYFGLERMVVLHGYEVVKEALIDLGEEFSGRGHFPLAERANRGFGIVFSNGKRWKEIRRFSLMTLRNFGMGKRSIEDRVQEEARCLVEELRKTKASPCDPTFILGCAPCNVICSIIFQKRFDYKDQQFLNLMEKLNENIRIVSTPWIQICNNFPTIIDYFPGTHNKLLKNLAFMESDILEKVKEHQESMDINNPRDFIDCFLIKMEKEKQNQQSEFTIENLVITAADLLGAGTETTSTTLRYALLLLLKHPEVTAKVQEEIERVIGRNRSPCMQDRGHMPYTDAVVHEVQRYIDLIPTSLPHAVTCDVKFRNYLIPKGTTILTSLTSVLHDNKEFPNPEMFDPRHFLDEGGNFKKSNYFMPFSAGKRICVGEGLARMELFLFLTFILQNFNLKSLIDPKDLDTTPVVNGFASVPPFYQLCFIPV

O=C(c1ccncc1)N1CCC[C@@]2(CCN(c3ncccn3)C2)C1
24.4%: max response [10, 18]
21.2%: max response [10, 17]
inactive: Potency [1] > 11.4 µM | activity change, negative = inhibition [2] 2.24% | Potency [3] | activity change, negative = inhibition [4] 20.3% | activity, negative = inhibition [5] 1.34% | Potency [6] > 46 µM | outcome [7] | Potency [8] | Potency [9] | activity change, negative = inhibition [10] 3.78% | Potency [11]

CS(=O)(=O)N1CCC[C@@]2(CCN(c3ccccn3)C2)C1
-1.27%: max response [10, 17]
2.21%: max response [10, 18]
inactive: Potency [1] > 11.4 µM | activity change, negative = inhibition [2] -9.92% | Potency [3] | activity change, negative = inhibition [4] -19.3% | activity, negative = inhibition [5] -8.41% | Potency [6] > 46 µM | outcome [7] | Potency [8] | Potency [9] | activity change, negative = inhibition [10] 2.29% | Potency [11]

O=C(c1cc(C(F)(F)F)cc(C(F)(F)F)c1)N1CCC2(CC1)CN(c1ccccc1)C2
inactive: Potency [1] > 11.4 µM | activity change, negative = inhibition [2] 29.9% | Potency [3] | activity change, negative = inhibition [4] -25.4% | activity, negative = inhibition [5] 2.58% | Potency [6] > 46 µM | outcome [7] | Potency [8] | Potency [12] | activity change, negative = inhibition [10] -8.64% | Potency [11]
active: Potency [9] 3.98 µM
5.35%: max response [10, 17]
-1.3%: max response [10, 18]

COCC(=O)N1CCC2(CC1)CCN(C(c1ccccc1)c1ccccc1)CC2
5.9%: max response [10, 18]
1.52%: max response [10, 17]
active: Potency [9] 25.1 µM
inactive: Potency [1] > 11.4 µM | activity change, negative = inhibition [2] -2.73% | Potency [3] | activity change, negative = inhibition [4] -16.3% | activity, negative = inhibition [5] 1.17% | Potency [6] > 46 µM | outcome [7] | Potency [8] | Potency [12] | activity change, negative = inhibition [10] 1.77% | Potency [11]

CC(C)NC(=O)N1CCC2(CC1)CCN(C(=O)c1cccc(F)c1)CC2
-10.3%: max response [10, 17]
inactive: Potency [1] > 11.4 µM | activity change, negative = inhibition [2] 10.6% | Potency [3] | activity change, negative = inhibition [4] 6.56% | activity, negative = inhibition [5] 7.13% | Potency [6] > 46 µM | outcome [7] | Potency [8] | Potency [12] | activity change, negative = inhibition [10] 1.61% | Potency [11]
active: Potency [9] 20 µM
-8.2%: max response [10, 18]

Cn1cccc1C(=O)N1CCC2(CC1)CCN(c1ccc(-c3ccccc3)cc1)CC2
active: Potency [3] 20 µM | Potency [9] 15.8 µM
-7.47%: max response [10, 18]
inactive: Potency [1] > 11.4 µM | activity change, negative = inhibition [2] -19.9% | activity change, negative = inhibition [4] 11.4% | activity, negative = inhibition [5] -10.4% | Potency [6] > 46 µM | outcome [7] | Potency [8] | Potency [12] | activity change, negative = inhibition [10] -6.03% | Potency [11]
-2.01%: max response [10, 17]

O=C(c1ccncc1)N1CCC2(CC1)CN(c1ccccc1)C2
18.7%: max response [10, 18]
9.42%: max response [10, 17]
inactive: Potency [1] > 11.4 µM | activity change, negative = inhibition [2] -2.66% | Potency [3] | activity change, negative = inhibition [4] 4.65% | activity, negative = inhibition [5] 3.39% | Potency [6] > 46 µM | outcome [7] | Potency [8] | activity change, negative = inhibition [10] 6.84% | Potency [11]
active: Potency [13] 2.51 µM | Potency [14] 7.94 µM | Potency [15] 0.316 µM

CC(C)NC(=O)N1CC[C@@]2(CCCN(C(=O)c3csnn3)C2)C1
7.3%: max response [10, 18]
4.92%: max response [10, 17]
inactive: Potency [1] > 11.4 µM | activity change, negative = inhibition [2] 8.93% | Potency [3] | activity change, negative = inhibition [4] 20.3% | activity, negative = inhibition [5] 10.6% | Potency [6] > 46 µM | outcome [7] | Potency [8] | Potency [9] | activity change, negative = inhibition [10] -0.319% | Potency [11]

COC(=O)N1CCC2(CC1)CN(C(c1ccccc1)c1ccccc1)C2
inactive: Potency [1] > 11.4 µM | activity change, negative = inhibition [2] 3.69% | Potency [3] | activity change, negative = inhibition [4] -16.9% | activity, negative = inhibition [5] 5.28% | Potency [6] > 46 µM | outcome [7] | Potency [8] | Potency [12] | activity change, negative = inhibition [10] -2.77% | Potency [11]
5.36%: max response [10, 17]
active: Potency [9] 0.794 µM | Potency [14] 0.794 µM
5.91%: max response [10, 18]

Cc1noc(C)c1C(=O)N1CCC[C@@]2(CCN(c3ccccc3)C2)C1
13.4%: max response [10, 17]
inactive: Potency [1] > 11.4 µM | activity change, negative = inhibition [2] -7.05% | activity change, negative = inhibition [4] -18.1% | activity, negative = inhibition [5] 3.26% | Potency [6] > 46 µM | outcome [7] | Potency [8] | Potency [9] | activity change, negative = inhibition [10] -2.45% | Potency [11]
active: Potency [3] 25.1 µM | Potency [12] 5.01 µM
14.8%: max response [10, 18]

COC(=O)N1CCC2(CC1)CCN(c1ccccc1)CC2
inactive: Potency [1] > 11.4 µM | activity change, negative = inhibition [2] 8.46% | Potency [3] | activity change, negative = inhibition [4] 7.28% | activity, negative = inhibition [5] 7.52% | Potency [6] > 46 µM | outcome [7] | Potency [8] | Potency [12] | activation [16] 0.0011% | activity change, negative = inhibition [10] 0.493% | Potency [11]
7.38%: max response [10, 18]
3.31%: max response [10, 17]

O=C(c1cnccn1)N1CCC[C@@]2(CCN(c3ccccc3)C2)C1
active: Potency [3] 15.8 µM | Potency [12] 7.94 µM
17%: max response [10, 17]
18.8%: max response [10, 18]
inactive: Potency [1] > 11.4 µM | activity change, negative = inhibition [2] -15.8% | activity change, negative = inhibition [4] -3.48% | activity, negative = inhibition [5] -3.78% | Potency [6] > 46 µM | outcome [7] | Potency [8] | Potency [9] | activity change, negative = inhibition [10] -0.338% | Potency [11]

Source: PubChem BioAssay (NCATS)
